The record followed here is the supplement of paper PMC6555819.

This assay deals with PPARg:RXRa 90nM:30nM, anti-RXR (NR concentration 90 nM, RXRa partner concentration 30 nM). The assay is described as follows: PBM binding z-score (relative to random genomic background probes); higher = stronger binding; sequences stand for … in GC…GCGATTGACAGCGTAGAATGAAGG
A digest of the protocol: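 The probes on custom Agilent 4×180K protein-binding microarrays were double-stranded, with 34-nt variable regions bearing direct-repeat seeds, single-nucleotide variants, half-site ablations and random human genomic background sequences. Incubation lasted 1 h with ligand-free nuclear receptor dimers in PBS pH 7.4, 2% milk, 0.02% Triton X-100, 1 mM DTT, 0.2 mg/mL BSA and 0.4 mg/ml salmon testes DNA. Antibodies against each partner (one per run) detected bound dimers, and fluorescence scans were regression-normalized. Binding z-scores take the random background probes as reference.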
In turn, TAGAGTAGGTTAGTCGGGGCATTCAGCCAACATA yielded a PBM binding z-score of 1.33.
CGTCCAAGGTCAGAGAGGTAAGTGAATGCCGAGT showed a PBM binding z-score of 1.42.
CCGACTGTGGCAAAGGTTACCATACTCAGTACGA yielded a PBM binding z-score of 8.43.
In turn, CAGCCGAGGTCAGGGCCAGTATAGGAGGAACGTT yielded a PBM binding z-score of 3.28.
For the sequence CCAACTAGGTCAAGGTCAAAGTCGGTTTGTGCCA, the PBM binding z-score amounted to 7.56.
As for CCTAGCAGGCCCATCTGGGTCACTCAAGGCTTGA, the PBM binding z-score was -0.217.
CATCAAAGTTCAACTAAGGTAACGTAAAGCACGC displayed a PBM binding z-score of 3.32.
Sequence ACTAGCTGGTCAGCTGAGGTCACACACAATTCGG showed a PBM binding z-score of 0.958.
TCTTGTAGATCAACAGGAGGTTGAGAAAGATCGA: the PBM binding z-score was 2.24.
In the case of CTACCAAGGTGAACAAGGTCGTGGATTACTATTC, the PBM binding z-score was 0.918.
As to ACTCGGAGGACAAAGGTCAGAGCTACGCCAGTGA, the PBM binding z-score came out at 7.83.
For the sequence TCTTGTAGATCAATAGAGTTTAAGAAAGTGCGCT, the PBM binding z-score was found to be 1.99.
Sequence TAGCCCAGGTCATGCGGGCCAGTATAGTGTCGGC had a PBM binding z-score of 1.35.
Consider AGAACAAGGGCAATGAGTTGATAGCACGGGTGGC, for which the PBM binding z-score was -0.176.
The sequence CCTACTGGGCCACGAAAGGTCATTGAATCAGTGA returned a PBM binding z-score of 4.03.
Consider GCTTGTTGATCAAGGTTAAGAAAGACTAAGCTAA, for which the PBM binding z-score turned out to be 0.472.
Turning to CCTACTGGGCCAAGGACATTGATCAGTCAAAGCA, the PBM binding z-score stood at 0.46.
The sequence AGAATGAGGTTATACCTAGATCAGGGAAGAAAGT yielded a PBM binding z-score of 1.09.
